HPGD block – blocks human HPGD enzyme activity. P15428. purified HPGD, NADH fluorescence kinetic, PGE2 substrate. Potency, µM, for the others: at the highest dose activity change, negative = inhibition, actives largely listed as inhibitors. 4.3% of 150,000 active. AID 894; also: potency is read from the fitted curve at half-maximal effect
Target sequence (P15428 whole entry, looked up): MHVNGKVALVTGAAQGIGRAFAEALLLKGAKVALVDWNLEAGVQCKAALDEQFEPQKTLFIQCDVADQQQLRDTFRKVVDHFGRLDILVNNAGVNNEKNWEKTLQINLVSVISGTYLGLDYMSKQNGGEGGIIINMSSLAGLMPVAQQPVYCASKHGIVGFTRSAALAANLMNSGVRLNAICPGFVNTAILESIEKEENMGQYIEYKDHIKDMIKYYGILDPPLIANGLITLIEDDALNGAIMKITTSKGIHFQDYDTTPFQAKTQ
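20 nM HPGD preincubated 15 min at room temperature with compound in 50 mM Tris-HCl pH 8, 0.01% Tween 20. Started with 1 mM NAD+ and 30 uM prostaglandin E2; NADH fluorescence (360/450 nm) read 5 times over 30-s intervals, last minus first.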
ALDH1A1 block – blocks purified human ALDH1A1 activity; Purified ALDH1A1, NADH fluorescence, propionaldehyde substrate; Potency, µM (titrated, usually from 75.3 µM), inactives show top-dose activity, negative = inhibition, actives largely listed as inhibitors; 7.3% of 220,000 active;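 also: potency is read from the fitted curve at half-maximal effect; plate controls were no enzyme wells and a reference inhibitor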
Target sequence (P00352 whole entry, looked up): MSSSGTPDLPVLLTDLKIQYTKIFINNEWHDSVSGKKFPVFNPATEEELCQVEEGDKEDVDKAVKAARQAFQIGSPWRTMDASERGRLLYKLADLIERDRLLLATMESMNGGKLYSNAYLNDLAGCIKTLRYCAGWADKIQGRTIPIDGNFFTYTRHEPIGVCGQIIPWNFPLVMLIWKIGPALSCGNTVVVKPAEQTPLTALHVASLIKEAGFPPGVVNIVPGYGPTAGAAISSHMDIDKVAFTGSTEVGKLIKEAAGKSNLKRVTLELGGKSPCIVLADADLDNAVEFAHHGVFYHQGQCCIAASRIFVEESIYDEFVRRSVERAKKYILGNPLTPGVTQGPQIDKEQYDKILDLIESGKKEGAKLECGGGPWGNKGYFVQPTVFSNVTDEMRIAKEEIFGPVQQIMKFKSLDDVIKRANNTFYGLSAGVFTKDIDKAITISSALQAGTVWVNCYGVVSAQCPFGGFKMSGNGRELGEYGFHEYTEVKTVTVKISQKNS
IMPase Li inh – IMPase inhibition in cells with lithium potentiation | CHO-M1 cells, IP1 TR-FRET (IP-One), carbachol + lithium | Potency, µM (highest dose often 59.4 µM), for the others: top-dose activity, negative = IMPase inhibition, most hits filed as inhibitors | 0.35% of 210,000 active; active = well fitted inhibition curve with a large enough effect; inconclusive = small, poorly fitted or top-dose-only effect; inactive = no such curve, though single readings can be large or run the other way;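 also: IP1 builds up when IMPase is blocked and the TR-FRET signal falls; potency is read from the fitted curve at half-maximal effect; plate controls were basal vehicle for no effect and high inhibitor control for full effect; nearly all actives have a fitted effect of over 50% in size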
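Steps: plate 2000 CHO-M1 cells per well and culture 16–30 h; add compound and lithium; incubate 30 min, 37C; add d2-IP1 tracer and Eu cryptate anti-IP1 antibody in lysis buffer; read after 10 min at room temperature.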
PNC inhibitor – inhibitors of perinucleolar compartment assembly; 3.1% of 140,000 active; activity change (PNC), negative = inhibition, % at 10 µM; PC3M PTB-GFP, PNC prevalence imaging, 16 h; stronger effect = lower value;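 active = readout at or below -70, meaning at least 70% loss of cells showing the perinucleolar compartment, a nuclear body marking cancer cells; inconclusive = readout between -30 and a set limit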;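 also: plate controls were DMSO wells for no effect and camptothecin positive control wells for full effect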
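Compounds are pinned in duplicate onto adhered PC3M cells stably expressing GFP-tagged PTB and incubated 16 h at 37 C. Cells are then fixed, nuclei stained with Hoechst, and PNC-positive cells counted.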
IMPase cell inh – membrane-permeable compound that blocks inositol monophosphatase; P97697; CHO-M1 cells, IP1 accumulation, HTRF TR-FRET ratio; inhibition (IP1 accumulation), % at 46.1 µM; 120,000 tested, under 10 active; active = well fitted curve in the direction sought with a large enough effect in the signal ratio, not every such curve was filed as active; inconclusive = small, poorly fitted or top-dose-only effect, or a change in a side signal; inactive = no such curve, though single readings can be large or run the other way; the % refers to the signal ratio;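 also: cells stimulated with carbachol in lithium chloride buffer; plate controls were DMSO basal wells for no effect and reference inhibitor wells for full effect; higher means more IMPase inhibition seen as more IP1 and lower FRET ratio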
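Cellular IMPase inhibition is scored as a rise in cytosolic IP1, detected by competitive TR-FRET between d2-labelled IP1 and a europium anti-IP1 antibody. M1-expressing CHO cells were stimulated with carbachol for 30 min at 37C, with lithium (50 mM LiCl) present in the buffer.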
* = called active by the depositor; u = inconclusive; x = no result given; [ ] = remark or other dose. Most compounds without a hit are left out; they make up all but 11% or so of the library. Unless noted, calls follow the shape of the dose curve; as a rule, active = well fitted inhibition curve with a large enough effect (not every such curve was filed as active); inconclusive = small, poorly fitted or top-dose-only effect, or another doubt; inactive = no such curve, though single readings can be large or run the other way. Unless noted, % is scaled to controls: 0 for no effect and ±100 for the full control effect.

SMILES | HPGD block | ALDH1A1 block | IMPase Li inh | PNC inhibitor | IMPase cell inh
O=C(NCc1ccco1)C1CCCN(S(=O)(=O)c2cccc3cccnc23)C1 (stereo not given) | -9% | 25µM* | 12%[38.3 µM] | 30 | 0
CC(=O)Nc1cccc(-c2nnc(SCC(=O)n3c4c(c5ccccc53)CCCC4)n2C)c1 | -12% | 22µM* | 23%[38.3 µM] | -21 | 5
CCN(CC)S(=O)(=O)c1ccc2oc(C(=O)NC3CCCc4ccccc43)c(C)c2c1 (stereo not given) | -18% | 4% | 25%[38.3 µM] | 9 | -2
O=C(O)CNc1ccc(C(=O)O)cc1 | -3% | 6%[13.5 µM] | 2% | x | x
Oc1ccc(Nc2nc(-c3ccc(O)cc3)cs2)cc1 | u | 22µM* | 15%[38.3 µM] | -20 | 6
C/C(N)=C(/C#N)C(=O)CSc1cc(C)c2ccccc2n1 | x | -1% | -4% | x | x
O=C(CC(c1ccccc1)c1cc(Br)ccc1O)N1CCCC1 (stereo not given) | x | -14% | 19% | x | x
CC(=O)c1cccc(NC(=S)NC(=O)c2cccc(C)c2)c1 | 22µM* | u | 7% | -1 | x
CCCCc1nc2ccccc2c(NC(=O)CNC(C)(C)C)c1CCC | 10% | 3% | -11%[38.3 µM] | 36 | -3
O=c1cc(CSc2ccc(Cl)cc2)nc(N2CCCCC2)[nH]1 | x | 1% | x | 14 | 12
CCn1c(/C=C2/C(=O)N(C)c3ccccc32)nc2ccccc2c1=O | -39% | 9.5µM* | 57%[38.3 µM] | 26 | 8
CNC(=O)CCCCCNS(=O)(=O)c1ccc(C)cc1 | -6% | -2% | 7% | 43 | -7
CCC1CCC(NC2CCCCNC2=O)CC1 (stereo not given) | 3% | 14% | 27%[38.3 µM] | -107* | 7
COc1ccccc1OCCn1cc(C#N)c2ccccc21 | -8% | -3% | 11% | -119* | 8
CC(C)CN=C(N)N=C(N)N | -3% | 9%[13.5 µM] | 12% | x | x
Cc1ccc(S(=O)(=O)NNC(=S)Nc2c(Cl)cccc2Cl)cc1 | x | -15% | x | x | x
COc1ccc(-c2csc(Nc3cccnc3)n2)cc1 | -22% | 28µM* | -12%[38.3 µM] | -24 | -8
Cc1ccc2occ(C3N[C@H](C(=O)O)CS3)c(=O)c2c1 (stereo not given in full) | -9% | 1.4µM* | -7%[38.3 µM] | -22 | -1
CC1CCCC(C)N1/N=C/c1ccc(N(C)C)cc1 (stereo not given) | x | 4µM* | 27% | x | x
COc1ccc(-c2nc(C)sc2CC(=O)O)cc1 | -17% | 4% | 1% | -100* | 0
Cc1cccc(OCCNC(=O)c2cccc(Oc3ccc(C(F)(F)F)cc3[N+](=O)[O-])c2)c1 | -13% | 3% | 17% | 12 | x
COc1cccc(C(=O)Oc2ccccc2/C=C\C(=O)c2cc3ccccc3o2)c1 | -30% | -10% | 4% | 25 | 10
CCOC(=O)C1C(c2ccccc2)NC(=S)NC1(C)O (stereo not given) | x | u | -4% | x | x
Cc1ccccc1CSc1nnc(C)c(=O)[nH]1 | u | u | 26%[38.3 µM] | 20 | 4
O=C1C2C3C=CC(CC3)C2C(=O)N1/N=C/c1ccc(O)c(O)c1 (stereo not given) | -19% | u | 0% | 43 | -8
SMILES | HPGD block | ALDH1A1 block | IMPase Li inh | PNC inhibitor | IMPase cell inh
O=C(CSc1ccc2ccccc2c1)NCCc1ccc(O)c(O)c1 | x | 25µM* | 8% | x | x
CCCn1c(SCC(=O)N2c3ccccc3CCc3ccccc32)nc2c1c(=O)n(C)c(=O)n2C | -13% | 11µM* | 22%[38.3 µM] | u | -1
O=C(NC1CCS(=O)(=O)C1)c1ccc(S(=O)(=O)N2CCCCC2)cc1 (stereo not given) | x | 25µM* | 7% | x | x
COc1cc(/C=N/NC(=O)Cn2ccc(C(F)(F)F)n2)cc(OC)c1OC | x | -11% | u | x | x
O=C1COC(c2ccccc2O)=NN1CCCN1CCCC1 | -9% | 5%[13.5 µM] | -6% | x | x
CCC(C)[C@H](NC(=O)Nc1ccc(C(C)=O)cc1)C(=O)OC (stereo not given in full) | -9% | 0% | -7%[38.3 µM] | -82* | -4
COc1cccc(OC)c1C(=O)NC(=S)Nc1ccc2c(c1)C(=O)N(C)C2=O | u | -16% | 1% | -7 | x
Cn1c(C(=O)OCC(=O)NCc2ccco2)cc2sccc21 | u | u | -2%[38.3 µM] | 3 | -7
Cc1[nH]nc2c1C(c1ccccc1F)NC2=O (stereo not given) | -9% | 3% | 5%[38.3 µM] | -103* | -2
CCOC(=O)CNC(=O)CSc1nc(-c2cccc(C)c2)ns1 | x | 20µM* | 9% | x | x
COc1ccc(-n2c(COc3ccc4c(c3)OCO4)nnc2SCC(=O)O)cc1 | x | 2.5µM* | 0% | x | x
CN(C)C(=O)c1ccc(-c2ccc3ncnc(NC4CCNCC4)c3c2)cc1 | u | u | -2% | x | x
Cc1cc(Cc2cc(Cc3cc(C)cc(C(C)(C)C)c3O)c(C)cc2C)c(O)c(C(C)(C)C)c1 | -10% | 2%[13.5 µM] | 3% | x | x
COc1ccc(-n2c(=O)c(-c3ccc(Cl)cc3)nc3cnc(N(C)C)nc32)cc1 | x | u | 2.8µM* | x | x
Cc1sc2ncn(CC(=O)NCc3ccccn3)c(=O)c2c1S(=O)(=O)N1CCOCC1 | -14% | 5% | -1% | -100* | -1
CNC(=O)[C@H]1O[C@@H](n2cnc3c(N)ncnc32)[C@H](O)[C@H]1O | -25% | -4% | -15% | x | x
CCOC(=O)c1ccc(NC(=O)COC)cc1 | -13% | -2% | 4%[38.3 µM] | -89* | 3
CN(CC(=O)NC(=O)NC(C)(C)C)CC(=O)Nc1ccccc1Cl | x | 6% | 4% | x | x
COc1ccc(N2C(=O)C3CCCN3C2c2ccccc2Cl)cc1 (stereo not given) | -20% | 10µM* | 21%[38.3 µM] | u | 0
COc1ccccc1N=CC=C1OC(C)(C)C(C)(C)O1 | x | 2% | 3% | x | x
O=c1c2cc(Br)ccc2nc(-c2ccc([N+](=O)[O-])cc2)n1O | x | -7% | 8% | x | x
Cc1cc2c(c(=O)n1CC1CCCO1)C(c1ccc3c(c1)OCO3)C(C#N)=C(N)O2 (stereo not given) | -16% | 11µM* | -8%[38.3 µM] | -18 | 2
O=C1/C(=C\c2ccco2)SC(=S)N1Cc1ccccc1 | -21% | 14µM* | 3%[38.3 µM] | -9 | 11
COCCn1c(=O)c(-c2ccc(F)cc2)nc2cnc(N(C)C)nc21 | x | u | -30% | x | x
